Compound activity: PubChem BioAssay, Sanford-Burnham Center for Chemical Genomics
In the library only some 4% were active in any assay of this set; here they are far more common.
Peg3 promoter: Peg3 promoter-driven luciferase inhibitors, primary screen, cell-based, HeLa, luciferase luminescence; HeLa PEG-Prom luciferase reporter, overnight; inhibition, % at 20 µM; actives 1.7% (n = 360,000); AID 588405, 2011;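 active = inhibition of at least 50% at 20 µM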
CF NFkB block: inhibitors of PAF-induced NF-kB signaling, primary screen, cell-based, GFP fluorescence, uHTS. actives 0.86% (n = 360,000). AID 588850, 2011. inhibition, % at 5 µM. KKLEB NF-kB-GFP reporter, GFP fluorescence overnight;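 active = at least 50% inhibition at 5 µM, scaled per plate between neutral and stimulator controls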;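 note: PAF is a Pseudomonas aeruginosa culture filtrate used as stimulus; plate controls were PAF-stimulated DMSO wells for no effect and unstimulated DMSO wells for full effect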
TROY signal inh: inhibitors of TROY-driven NF-kB signaling, primary screen, Q293 LMP1-TROYcd cells, NF-kB luciferase, uHTS; inhibition, % at 10 µM; Q293 LMP1-TROYcd NF-kB luciferase reporter, 4 h; actives 0.98% (n = 360,000);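 active = compounds whose plate-normalised and pattern-corrected inhibition of the luciferase reporter signal at the single screening dose is 50% or more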
HIF-2a block: HIF-2a reporter inhibitors, primary screen, luminescence, 786-0 RCC cells; 786-0 RCC cells HIF-2a reporter, luciferase luminescence, overnight; inhibition, % at 18.8 µM; actives 0.72% (n = 360,000);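 active = inhibition of the luminescence signal of 40% or more relative to plate controls, in a single-dose primary screen at 18.75 µM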
KKLEB tox: cytotoxicity in KKLEB CF airway cells, primary screen, cytotoxicity control for CF NF-kB inhibitor project, cell-based, uHTS, fluorescence assay plates; actives 0.36% (n = 360,000); activity change (cytotoxicity), % at 5 µM; KKLEB CF airway cells viability, ATPlite luminescence, overnight; active compounds read low; cells stimulated with P. aeruginosa culture filtrate;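 active = corrected activity change at or below -50% at 5 µM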
TWEAK Fn14 block: inhibitors of TWEAK-Fn14 signaling, primary screen, luciferase reporter cells, uHTS; AID 1159606, 2016; TWEAK-stimulated Fn14 reporter cells, luciferase luminescence, 8 h; inhibition, % at 10 µM; actives 2% (n = 360,000); in the data active = inhibition above about 50%
An asterisk follows results filed as active; . = not tested or not shown.

SMILES	Peg3 promoter	CF NFkB block	TROY signal inh	HIF-2a block	KKLEB tox	TWEAK Fn14 block
CC1(C)OC(=O)C2=C(C[C@@H](C3CCCCC3)O[C@H]2c2ccc(F)cc2)O1	16.4	-0.9	-6.7	6.5	5.4	13.2
Cc1nc2ccc(F)cc2cc1C(=O)NCC1CCCO1 (stereo not given)	-1.3	-6.6	22.9	13.8	-88.8*	32.8
CCOc1ccc(C(=O)NCc2ccco2)cc1Cl	-11.8	-9.5	-3.6	-14.4	12.0	8.7
N/C(Cc1ccc(Cl)cc1)=N\OC(=O)c1ccc2ccccc2c1	104.9*	16.9	-36.3	-0.8	8.7	-154.5
CCN1CCN(CCNC(=O)c2ccc3c(c2)N(Cc2ccc(F)cc2)C(=O)/C(=C/c2ccccc2)S3)CC1	103.0*	37.2	1.2	29.1	-25.5	-51.8
COc1ccc(/C=N/N2C(=O)CSC2=S)cc1	-7.5	-20.1	-25.3	-8.9	0.8	-8.9
Cc1ccc(C2=NN(C(=O)CN3CCN(C4CCS(=O)(=O)C4)CC3)C(c3ccco3)C2)cc1 (stereo not given)	16.1	26.9	65.7*	36.8	4.1	70.8*
COc1cccc(/C=N/NC(=O)c2nnn(-c3nonc3N)c2C(C)C)c1OCc1ccc(F)cc1	8.1	11.2	62.3*	-13.7	-4.4	63.0*
Cc1ccc2[nH]c3c(=O)n(CC(=O)Nc4ccccc4N4CCN(C)CC4)ncc3c2c1	52.8*	15.8	7.5	-4.4	-7.0	29.0
CC1CCN(Cc2c(C(=O)N/N=C/c3cc(Cl)ccc3O)nnn2-c2nonc2N)CC1	75.9*	32.9	15.0	7.6	-11.4	-21.6
COc1cccc(C(=O)CSc2nccn2C)c1	-166.8	0.7	-18.4	-168.2	-7.2	86.5*
O=C1CSC(=S)N1/N=C/c1ccc(O)c(O)c1O	17.2	9.8	-4.1	14.8	-10.6	77.8*
O=C(c1cc(S(=O)(=O)NCc2ccco2)ccc1Br)N1CCOCC1	-4.8	-6.5	2.4	0.5	12.6	23.3
Cc1cc(NC(=O)C2CCCN2C(=O)Nc2cccc(Cl)c2)ccc1-n1cnnn1 (stereo not given)	34.3	13.9	9.2	31.0	2.6	54.8*
CS(=O)(=O)N(CC(=O)Nc1ccccc1C(=O)NCc1ccco1)c1ccc2c(c1)OCCO2	23.8	6.8	20.4	-10.1	1.7	-0.4
O=C(Nc1nc2ccccc2n1CCN1CCOCC1)c1cn(-c2ccccc2)nc1-c1ccccc1	84.2*	2.6	13.3	12.1	-19.2	29.0
COC(=O)c1c(C)[nH]c(C(=O)C(C)OC(=O)C2CC(=O)N(CCc3ccccc3)C2)c1C (stereo not given)	11.4	-3.1	-7.2	-12.7	-0.2	9.0
Cc1ccc(S(=O)(=O)N2CCN(c3nccnc3C#N)CC2)cc1	12.9	0.2	-10.6	11.0	-3.6	-10.6
CNC(=S)N1CCN(CCNC2=CC(=O)CC(C)(C)C2)CC1	1.4	-3.0	-3.0	18.4	18.2	-17.7
COc1ccc(/C=N/Nc2ncnc3sc4c(c23)CCCC4)cc1OC	-135.9	13.6	81.5*	-37.5	1.1	89.7*
O=C(Nc1cccc(S(=O)(=O)c2cccc(NC(=O)c3ccco3)c2)c1)c1ccco1	36.2	-12.4	42.4	21.5	-3.3	58.8*
O=C1C(Cl)=C(NCc2cccnc2)C(=O)c2ccccc21	1.8	37.4	-28.6	13.7	-6.4	5.5
O=C(O)c1cc2c([nH]c1=O)CCCC2	5.2	3.8	-5.2	15.9	-3.4	-12.8
Cn1c(C=O)c(-c2ccc3cc[nH]c3c2)c2ccccc21	-24.9	44.2	33.6	-25.7	-16.9	65.9*
COc1cc2nc(N3CCN(C(=O)C4COc5ccccc5O4)CC3)nc(N)c2cc1OC (stereo not given)	-3.6	-14.9	-5.2	2.1	-3.9	-36.1
O=C(CCN1CCOCC1)c1ccc(N2CCCCC2)cc1	-25.5	19.9	7.2	-57.0	-15.6	54.8*
O=C(NCCc1ccco1)C(=O)NCC1OCCCN1S(=O)(=O)c1ccccc1 (stereo not given)	12.2	-3.0	14.4	0.1	16.0	1.2
COc1ccc(C2=NS(=O)(=O)N(C)C(C(=O)Nc3ccc(C(C)=O)cc3)=C2)cc1OC	33.8	4.3	31.7	8.6	-4.0	48.8
